# Reference: ChEMBL document CHEMBL5606458, “ASAP - ZIKV NS2B-NS3 protease fluorescence single point” (2024)
# About 160 (5.9%) of roughly 2,700 compounds showed an effect of 50% or more. Shown is part of a subset that was picked to be rich in strong results.
# Target: Nonstructural protein 3 (Zika virus) (UniProt A0A024AXB9)
# [1] = PRVABC59, Concentration 50.0 uM, Number of replicates 1.0
# Sequence of Nonstructural protein 3 (Zika virus) (A0A024AXB9 as listed by the source): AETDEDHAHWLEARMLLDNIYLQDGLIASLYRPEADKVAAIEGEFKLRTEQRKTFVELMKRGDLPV
structure (smiles),measurement,setting,value
Nc1ccc(/C=C/C(=O)C(=O)N2CCN(CCc3ccccc3)CC2)cc1,inhibition,"PRVABC59, Concentration 49.5 uM, Number of replicates 2.0, Standard deviation 1.009989544626084 %",23.1%
same,inhibition,"PRVABC59, Concentration 99.01 uM, Number of replicates 2.0, Standard deviation 0.19781370467497048 %",38.5%
same,inhibition,"PRVABC59, Concentration 198.0 uM, Number of replicates 2.0, Standard deviation 0.599146111439346 %",56%
O=C(/C=C/c1ccccc1)C(=O)N1CCN(CCc2ccccc2)CC1,inhibition,"PRVABC59, Concentration 49.5 uM, Number of replicates 2.0, Standard deviation 0.08274041706676757 %",1.32%
same,inhibition,"PRVABC59, Concentration 99.01 uM, Number of replicates 2.0, Standard deviation 0.30038362391023454 %",6.15%
same,inhibition,"PRVABC59, Concentration 198.0 uM, Number of replicates 2.0, Standard deviation 0.5414096494264544 %",13.3%
same,inhibition,"PRVABC59, Concentration 200.0 uM, Number of replicates 1.0",96.2%
O=Cc1ccc(N2CCC(C(=O)N3CCN(CCc4ccccc4)CC3)CC2)cc1,inhibition,[1],37.9%
OCCOc1cc(COc2cccnc2F)nc(N2CCNCC2)n1,inhibition,"PRVABC59, Concentration 49.5 uM, Number of replicates 2.0, Standard deviation 1.0649598246775087 %",10.8%
same,inhibition,"PRVABC59, Concentration 99.01 uM, Number of replicates 2.0, Standard deviation 1.1158273619074888 %",21.6%
same,inhibition,"PRVABC59, Concentration 198.0 uM, Number of replicates 2.0, Standard deviation 0.21003831379185828 %",36.7%
NC(=O)c1cn(C[C@H]2CCCN2c2ccnc3ccccc23)nn1,inhibition,"PRVABC59, Concentration 49.5 uM, Number of replicates 2.0, Standard deviation 1.7032876695413104 %",13.6%
same,inhibition,"PRVABC59, Concentration 99.01 uM, Number of replicates 2.0, Standard deviation 1.9821170579482856 %",21.5%
same,inhibition,"PRVABC59, Concentration 198.0 uM, Number of replicates 2.0, Standard deviation 3.129764278957135 %",35.6%
O=Cc1ccc(N2CCC(C(=O)N3CCN(c4ccc([N+](=O)[O-])cc4C(F)(F)F)CC3)CC2)cc1,inhibition,[1],51.4%
O=Cc1ccc(N2CCC(C(=O)N3CCC(CCN4CCCC4)CC3)CC2)cc1,inhibition,[1],40.2%
CS(=O)(=O)c1ccc(N2CCN(C(=O)C3CCN(c4ccc(C=O)cc4)CC3)CC2)c([N+](=O)[O-])c1,inhibition,[1],38.3%
Fc1ncccc1OCc1cc(Cl)nc(N2CCNCC2)n1,inhibition,"PRVABC59, Concentration 49.5 uM, Number of replicates 2.0, Standard deviation 1.0140201320428779 %",15.1%
same,inhibition,"PRVABC59, Concentration 99.01 uM, Number of replicates 2.0, Standard deviation 1.7990689115932277 %",28.4%
same,inhibition,"PRVABC59, Concentration 198.0 uM, Number of replicates 2.0, Standard deviation 0.8686404786633404 %",49%
COc1ccc(S(=O)(=O)n2nc(OC(=O)c3cccc(-c4ccccc4Cl)c3)cc2N)cc1,inhibition,"PRVABC59, Concentration 49.5 uM, Number of replicates 2.0, Standard deviation 0.015159378472398365 %",94.1%
same,inhibition,"PRVABC59, Concentration 99.01 uM, Number of replicates 2.0, Standard deviation 0.0016885713387404585 %",94.1%
same,inhibition,"PRVABC59, Concentration 198.0 uM, Number of replicates 2.0, Standard deviation 0.07411371581986076 %",93.9%
Cc1nc(C2CCN(Cc3c[nH]c4ccccc34)CC2)sc1C(=O)O,inhibition,"PRVABC59, Concentration 49.5 uM, Number of replicates 2.0, Standard deviation 1.7503606417061577 %",29.1%
same,inhibition,"PRVABC59, Concentration 99.01 uM, Number of replicates 2.0, Standard deviation 0.7623791698480982 %",49%
same,inhibition,"PRVABC59, Concentration 198.0 uM, Number of replicates 2.0, Standard deviation 0.018153490590612276 %",66.9%
c1ccc2oc(C3CCN(Cc4c[nH]c5ccccc45)CC3)nc2c1,inhibition,"PRVABC59, Concentration 49.5 uM, Number of replicates 2.0, Standard deviation 0.07645236015003325 %",37.2%
same,inhibition,"PRVABC59, Concentration 99.01 uM, Number of replicates 2.0, Standard deviation 0.17318915555138958 %",54.7%
same,inhibition,"PRVABC59, Concentration 198.0 uM, Number of replicates 2.0, Standard deviation 0.13417938126885842 %",70.9%
c1ccc(-c2csc(C3CCN(Cc4c[nH]c5ccccc45)CC3)n2)cc1,inhibition,"PRVABC59, Concentration 49.5 uM, Number of replicates 2.0, Standard deviation 0.9101885047505917 %",64.4%
same,inhibition,"PRVABC59, Concentration 99.01 uM, Number of replicates 2.0, Standard deviation 0.676804208631579 %",66.1%
same,inhibition,"PRVABC59, Concentration 198.0 uM, Number of replicates 2.0, Standard deviation 0.5886424424408551 %",66.1%
c1ccc2sc(C3CCN(Cc4c[nH]c5ccccc45)CC3)nc2c1,inhibition,"PRVABC59, Concentration 49.5 uM, Number of replicates 2.0, Standard deviation 0.0213310257935456 %",83.5%
same,inhibition,"PRVABC59, Concentration 99.01 uM, Number of replicates 2.0, Standard deviation 0.10666052376433739 %",89.1%
same,inhibition,"PRVABC59, Concentration 198.0 uM, Number of replicates 2.0, Standard deviation 0.03774199707932348 %",90.7%
COC(=O)c1csc2cc(C(=O)N3CCCc4cc(CCN)ccc43)[nH]c12,inhibition,"PRVABC59, Concentration 49.5 uM, Number of replicates 2.0, Standard deviation 0.9658024514724747 %",6.59%
same,inhibition,"PRVABC59, Concentration 99.01 uM, Number of replicates 2.0, Standard deviation 0.02626726469114151 %",17.1%
same,inhibition,"PRVABC59, Concentration 198.0 uM, Number of replicates 2.0, Standard deviation 0.028287616021359725 %",35.6%
c1ccc2c([C@H]3CCN(C[C@H]4CCOC4)C3)c[nH]c2c1,inhibition,"PRVABC59, Concentration 49.5 uM, Number of replicates 2.0, Standard deviation 3.5400839111105795 %",4.89%
same,inhibition,"PRVABC59, Concentration 99.01 uM, Number of replicates 2.0, Standard deviation 2.681337995191051 %",11.3%
same,inhibition,"PRVABC59, Concentration 198.0 uM, Number of replicates 2.0, Standard deviation 1.591884445207739 %",20.9%
CS(=O)(=O)c1ccc(N2CCNCC2)cc1NC(=O)c1cccc2ncccc12,inhibition,"PRVABC59, Concentration 49.5 uM, Number of replicates 2.0, Standard deviation 1.82855821855933 %",11.9%
same,inhibition,"PRVABC59, Concentration 99.01 uM, Number of replicates 2.0, Standard deviation 4.882597086209548 %",19.4%
same,inhibition,"PRVABC59, Concentration 198.0 uM, Number of replicates 2.0, Standard deviation 6.745947359627227 %",12.5%
CCn1ccnc(N2CC[C@@H](CC(N)=O)C2)c1=O,inhibition,"PRVABC59, Concentration 49.5 uM, Number of replicates 2.0, Standard deviation 2.578637589312797 %",7.29%
same,inhibition,"PRVABC59, Concentration 99.01 uM, Number of replicates 2.0, Standard deviation 2.4095461189610305 %",15.8%
same,inhibition,"PRVABC59, Concentration 198.0 uM, Number of replicates 2.0, Standard deviation 1.1815224976183896 %",30.8%
Cc1cnccc1NC(=O)c1cccn(C[C@@H]2CCNC2)c1=O,inhibition,"PRVABC59, Concentration 49.5 uM, Number of replicates 2.0, Standard deviation 1.3483593644559142 %",2.86%
same,inhibition,"PRVABC59, Concentration 99.01 uM, Number of replicates 2.0, Standard deviation 1.4355155911348652 %",4.88%
same,inhibition,"PRVABC59, Concentration 198.0 uM, Number of replicates 2.0, Standard deviation 0.7536456684870648 %",8.2%
O=S(=O)(Nc1ccc(Cl)cc1)c1ccc(Oc2ccccc2Cl)cc1,inhibition,"PRVABC59, Concentration 49.5 uM, Number of replicates 2.0, Standard deviation 0.5562375850821631 %",7.5%
same,inhibition,"PRVABC59, Concentration 99.01 uM, Number of replicates 2.0, Standard deviation 0.1909474772903637 %",13.8%
same,inhibition,"PRVABC59, Concentration 198.0 uM, Number of replicates 2.0, Standard deviation 0.9464347944699606 %",26.1%
